# Screens deposited in PubChem BioAssay by Broad Institute.
# This is a sample that favours compounds with a hit; in the whole collection about 3.1% have one here.
# EWS-Fli inh – EWS/Fli-driven NR0B1 reporter inhibitors, primary screen, A673 cells, NR0B1 luciferase, luminescence, MLPCN library; viability-normalised; inhibition, % at 12.6 µM; actives 0.67% (n = 350,000); AID 651661, 2012;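 active means mean inhibition of at least 50% after viability correction, with every replicate also passing that limit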;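 further: firefly luciferase signal divided by Alamar Blue viability fluorescence both relative to DMSO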
# miR122 inh – miR-122 Renilla sensor signal increase in Huh7, primary screen, miR-122 inhibitor project, cell-based, single point, plate reader; actives 0.3% (n = 340,000); Huh7 miR-122 Renilla luciferase sensor, 48 h; neutral wells = 0, positive control = 100; activation (reporter increase), % at 12.5 µM;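 active means mean replicate activation score at least 90 and every replicate individually at or above 90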;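 further: higher luciferase means less miR-122 activity so hits act as miR-122 inhibitors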
# Env fusion inh – inhibitors of HIV-1 Env-driven cell-cell fusion, primary screen, HeLa-JRFL effector, CEM21 target cells, luciferase; actives 1.1% (n = 360,000); inhibition, % at 12.3 µM;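 active means mean replicate inhibition score of at least 50 and every replicate individually at or above 50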;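 further: 0% = plate neutral controls and 100% = maraviroc near 300 nM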
# GSIS activator – GLuc luminescence reporter in INS-1E cells, primary screen for activators of glucose-dependent secretion of insulin; INS-1E GLuc reporter insulin secretion, 2-3 h; activation, % at 16.6 µM; actives 0.61% (n = 370,000); AID 743287, 2014;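 active means lowest replicate activation of at least 40%, so every replicate reaches that level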;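 further: 0% = median of neutral control wells and 100% = median of IBMX positive control wells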
# PAX8 inh HTS – inhibitors of PAX8-driven TPO luciferase reporter, primary screen, RMG-I cells, single concentration; inhibition, % at 12.6 µM; SteadyGlo, 24 h; actives 1.2% (n = 360,000); AID 652154, 2013;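 active means mean replicate inhibition at least 60% with every replicate also reaching 60%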;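 further: luciferase light reporting Pax8 driven TPO promoter activity; plate controls were median of neutral control wells for no effect and mitoxantrone controls for full effect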
# Statin myotox sup – suppressors of statin myotoxicity in C2C12 myotubes, primary screen, cell-based, single point, plate reader; C2C12 myotubes + simvastatin, ATP luminescence, 48 h; scaled: DMSO 0, geranylgeraniol control 100; rescue of ATP level, % at 7.49 µM; actives 0.78% (n = 330,000); AID 602340, 2012;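 active means mean ATP rescue above about 67%, or every replicate alone reaching that limit, limit read from the data, passing the limit was not always enough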;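 further: myotubes were challenged with 10 µM simvastatin during compound exposure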
# * marks the source's active call; other numbers are inactive results; i = inactive; . = no result shown; [ ] = dose if it differs, or a comment.
SMILES,EWS-Fli inh,miR122 inh,Env fusion inh,GSIS activator,PAX8 inh HTS,Statin myotox sup
CCOC(=O)[C@@H]1[C@H]2COc3ccc(Br)cc3[C@@H]2N2C(=O)N(c3ccc(OC)cc3)C(=O)[C@@]12C,3.2,-0.2,53.2,-13.1,5.2,18.1
COc1ccc(CN(C)C[C@H]2OCCCC[C@H](C)Oc3ccc(NC(=O)c4ccncc4)cc3C(=O)N([C@@H](C)CO)C[C@H]2C)cc1,-0.4,-1.5[16.7 µM],-12.0[16.7 µM],-3.4,.,.
CC(=O)c1c(C)[nH]c(C(=O)OCC(=O)Nc2ccc(C)cc2[N+](=O)[O-])c1C,.,.,88.2*,-19.9,18.5,.
CN1CCN(C(=O)C[C@@H]2C[C@H]3c4cc(NC(=O)Nc5ccccc5F)ccc4O[C@H]3[C@@H](CO)O2)CC1,-7.9,-1.3[16.7 µM],20.7[16.7 µM],-2.3,-9.4,-3.4
CC1(C)Cc2c(sc3nc(SCC(=O)O)nc(N)c23)CO1,-6.5,-2.7,-1.2,-4.0,-10.3,-6.2
O=C(Nc1cccc(S(=O)(=O)N2CCOCC2)c1)[C@@H]1CCCN1S(=O)(=O)c1ccc(Cl)cc1,.,.,61.8*,-15.7,-19.9,.
COCCNC(=O)C[C@@H]1C=C[C@H](NC(=O)NC2CCCC2)[C@@H](CO)O1,2.2,.,-76.9[16.7 µM],7.4,-6.5,-5.5
COc1ccc(S(=O)(=O)N[C@H]2C=C[C@H](CC(=O)NCc3ccccc3F)O[C@@H]2CO)cc1,7.3,.,-12.7[16.7 µM],5.2,-22.2,-2.8
CCS(=O)(=O)c1c([N+](=O)[O-])ncn1C,-3.2,.,16.8,-5.8,-3.4,.
CNC[C@H]1Oc2ccc(NC(=O)C3CCCCC3)cc2C(=O)N([C@@H](C)CO)C[C@H]1C,-10.2,4.1[16.7 µM],-15.2[16.7 µM],17.3,-23.3,-3.3
C[C@H]1CN([C@@H](C)CO)C(=O)CCCn2nncc2CO[C@H]1CN(C)C(=O)Nc1ccc(-c2cccs2)cc1,-2.1,3.5[16.7 µM],.,-11.0,66.0*,-2.1
COc1ccc(C(=O)N2CCC(C(=O)c3ccc(F)cc3)CC2)cc1,.,3.8,-23.8,.,16.6,4.4
N#CC1=C(N)OC2=C(C(=O)CCC2)[C@]12C(=O)N(CC(N)=O)c1ccccc12,.,0.2,.,11.9,.,109.4*
NC(Cc1ccc(F)cc1)c1csc(Nc2ccc(C(F)(F)F)cn2)n1 (configuration not stated),-1.5,-3.7,71.0*,-28.8,7.6,-1.9
COc1ccc(S(=O)(=O)Nc2ccc3c(c2)C(=O)N([C@@H](C)CO)C[C@@H](C)[C@@H](CN(C)S(=O)(=O)c2ccc(F)cc2)OCCCC[C@H](C)O3)cc1,5.4,13.0[16.7 µM],-6.4[16.7 µM],9.9,-11.5,150.5*
COc1ccc(C2CC(=O)C(C=NCCN3CCOCC3)=C(O)C2)cc1 (configuration not stated),.,4.5,.,.,.,125.9*
CC(C)Sc1nc(SCC(=O)NCc2ccco2)c2c3c(sc2n1)COC(C)(C)C3,.,6.3,.,.,.,128.9*
Cc1cccc(-c2nnc(-c3cccc4ccccc34)o2)c1,-4.1,145.6*,-134.9,11.9,-105.2,-2.9
COc1cc(/C=C2\SC(=S)N(CCC(=O)N3CCCCC3)C2=O)cc(OC)c1OC,3.7,-3.6,38.6,-2.5,100.0*,17.0
CCN1[C@@H]2Cn3c(ccc(C4=CCCCC4)c3=O)[C@H]1[C@@H](C(=O)NCC(F)(F)F)[C@@H]2CO,.,.,.,11.7,.,.
O=C(NCCc1ccncc1)[C@@H]1[C@@H](CO)[C@@H]2Cn3c(ccc(C4=CCCCC4)c3=O)[C@H]1N2CC1CC1,3.3,.,-2.1[16.7 µM],11.1,.,7.8
CCOc1cc(/C=C/c2cccc[n+]2C)ccc1OCC(=O)Nc1ccc(C)cc1,-3.8,.,2.3,1.5,73.8*,-32.2
CC(C)Cn1c(NCCO)nc2ccccc21,.,-6.8,-58.4,.,0.3,93.3*
CS(=O)(=O)N1CCN(c2ccccc2NC(=O)C(c2ccccc2)c2ccccc2)CC1,.,-7.2,71.5*,.,.,1.6
O=C(O)/C=C1\NC(=O)c2ccccc21,.,-0.4,.,3.0,.,103.5*
SMILES,EWS-Fli inh,miR122 inh,Env fusion inh,GSIS activator,PAX8 inh HTS,Statin myotox sup
Cc1noc(C)c1NC(=O)Nc1cccc2c1O[C@@H](CN(C)Cc1ccc(-c3ccccc3)cc1)[C@@H](C)CN([C@@H](C)CO)C2=O,9.8,-1.9[16.7 µM],.,-19.6,0.2,-16.4
C[C@H](CO)N1C[C@H](C)[C@H](CN(C)Cc2ccc(C(=O)O)cc2)Oc2c(NS(=O)(=O)c3ccc(Cl)cc3)cccc2C1=O,-6.2,-2.3[16.7 µM],-11.0[16.7 µM],17.6,.,.
O=C(Nc1ccc(Br)cc1)C1CCCN1S(=O)(=O)c1cccs1 (configuration not stated),.,0.9,.,.,.,139.3*
CCCC(=O)Nc1ccc2c(c1)OC[C@@H](C)N(Cc1ccccn1)C[C@@H](C)[C@@H](OC)CN(C)C2=O,1.1,.,-17.4[16.7 µM],15.9,-3.4,19.5
COc1ccc(C(=O)Nc2ccc3[nH]c(-c4cccc(OC)c4)cc(=O)c3c2)cc1,57.4*,.,-340.2,-0.5,39.2,-71.3
COCC(=O)N1CC2(C1)[C@@H](c1ccccc1)[C@H](CO)N2C(=O)c1ccncc1,.,.,.,9.0,.,.
Cc1cc(C(=O)Nc2cccc3c2O[C@H](CN(C)CC2CC2)[C@@H](C)CN([C@@H](C)CO)C3=O)n(C)n1,-1.8,-1.4[16.7 µM],24.9[16.7 µM],7.2,.,-18.5
CN1CCN(C(=O)C[C@@H]2C[C@H]3c4cc(NC(=O)CC5CC5)ccc4O[C@H]3[C@@H](CO)O2)CC1,-5.8,1.2[16.7 µM],.,-3.2,.,-4.6
COC(=O)c1ccccc1NC(=O)Nc1cc(C)ccn1,2.0,-13.6,-22.5,-0.1,-25.0,2.9
Cc1sc2ncnc(N3CCC(C(=O)N(C)CC(=O)Nc4ccc(Cl)c(C(F)(F)F)c4)CC3)c2c1C,28.1,.,38.3,-10.1,77.7*,-1.8
CC(=O)Nc1ccc(-c2nnc(SCC(=O)Nc3ccc4c(c3)oc3ccccc34)n2C)cc1,.,-0.2,i,.,-51.8,1.3
CCc1ccc2[nH]c(=O)c(CN(Cc3ccccc3OC)Cc3nnnn3Cc3ccco3)cc2c1,.,7.1,.,.,.,99.6*
CN(C)C(=O)C[C@@H]1CC[C@@H]2[C@H](COC[C@H](O)CN2Cc2nccs2)O1,-5.2,0.0[16.7 µM],7.6[16.7 µM],12.6,-2.6,2.0
COc1cccc(/C=N/NC(=O)CN(C2=NS(=O)(=O)c3ccccc32)c2ccccc2)c1,.,.,8.2,-2.7,-0.3,.
C[C@H]1CN([C@@H](C)CO)C(=O)c2cccc(NC(=O)c3cnccn3)c2O[C@H]1CN(C)S(=O)(=O)c1cccs1,-6.7,-3.8[16.7 µM],-18.5[16.7 µM],11.0,.,.
Cc1cc(C)n(CC(O)CN(c2ccccc2)S(=O)(=O)c2ccccc2)n1 (configuration not stated),.,5.0,.,-7.3,.,10.3
Fc1ccc(C[n+]2csc3ccccc32)cc1,-18.9,-1.0,.,5.6,.,73.8*
CN1C(=O)c2cc(NC(=O)C3CC3)ccc2OC[C@H]2O[C@H](CC(=O)NC3CCC3)CC[C@@H]21,-0.9,32.5[16.7 µM],.,3.9,-5.6,-61.2
CS(=O)(=O)c1ccc(Cl)c(NC(=O)COC(=O)Cc2c[nH]c3ccccc23)c1,8.7,-1.2,.,51.6*,7.5,-6.1
COc1ccc(CC(=O)Nc2cc(Cl)ccc2C(=O)O)cc1,2.0,1.6,-1.6,2.7,3.4,-1.4
